# Results published in PubChem BioAssay (NCI).
# The panel holds about 83,000 compounds, 20% with a hit somewhere; the sample as a whole holds those more often.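 Note: values are percent growth. 100 is the growth of untreated cells, values between 100 and 0 indicate rising inhibition; between -100 and 0 indicates cell death.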 Unmarked numbers belong to inactive results. The source made the active and inactive calls.
# Test system: BT-549 breast
# Experiment: NCI-60 one-dose screen, 48 h (100 = growth as untreated, 0 = no growth, -100 = all killed)
# Details: 10 µM unless noted
# Protocol: Growth inhibition of the BT-549 human tumor cell line is measured as a screen for anti-cancer activity. Cells are grown in 96 well plates and exposed to the test compound for 48 hours. Compounds are tested at a single concentration, which is 10^-5 M for most compounds. The reported endpoint is percent growth (GI% or GIPRCNT), where numbers from 0 - 100% represent growth inhibition, and numbers from -100% - 0 represent cell death. For example, a value of 40 represents 60% growth inhibition. A value of 0 means no net growth occurred over the course of the experiment. A value of -40 indicates 40% of cells at the beginning of the experiment died by the end of the experiment. A value of -100 means all cells are dead at the end of the experiment.
# NCI-60 Human Tumor Cell Lines Screen was performed using the standard one-dose NCI protocol, which is described in more detail at https://dtp.cancer.gov/discovery_development/nci-60/default.htm.
# Compounds with GIPRCNT values below 10 were considered active. Activity score was based on GIPRCNT using the following formula: […]
# Score is 0 for GIPRCNT values of 100 or above, 50 for GIPRCNT values of 0, and 100 for GIPRCNT values of -100.
row,SMILES,growth
1,CCn1c(Cc2ccccc2Nc2c(Cl)cccc2Cl)nnc1SCC(=O)NN1C(=O)/C(=C/c2cccc(OC)c2OC)SC1=S,109%
2,Brc1ccc(Nc2nc3ccccc3nc2Nc2ccc(Br)cc2)cc1,-12.6% (active)
3,Cc1ccc2c(n1)C(=O)C(Oc1ccc(Br)cc1)=CC2=O,86.5%
4,FC(F)(F)c1cccc(Nc2nc(-c3ccccc3)nc3ncccc23)c1,60.8%
5,COC(=O)c1ccc(NC(=O)CSc2nc3ccccc3c(=O)n2-c2ccccc2)cc1,94.4%
6,O=C(/C=C/c1ccc(Cl)cc1)c1ccc(Nc2nc(NCCO)nc(N3CCOCC3)n2)cc1,85%
7,O=C(NC1C(O)OC(CO)C(O)C1O)NS(=O)(=O)c1ccc(Cl)cc1 (stereo not given),108%
8,O=C(NC(=S)Nc1cccc(NC(=S)NC(=O)c2ccccc2)c1)c1ccccc1,58.4%
9,FC(F)(F)c1cccc(CNC2CCN(CCc3ccccc3)CC2)c1,96.4%
10,COc1ccc(C2=C(c3cccc(OC)c3)C(=O)c3ccc(C)nc3C2=O)cc1,57.5%
11,CC(C)(C)c1ccc(C2CC(=O)C3=C(C2)Nc2ccccc2N(C(=O)c2ccccc2Cl)C3c2ccc(F)cc2)cc1 (stereo not given),44.4%
12,O=C(/C=C/c1ccc(C(F)(F)F)cc1)c1ccc(Nc2nc(NCCO)nc(Nc3ccc(Cl)cc3)n2)cc1,57.9%
13,COc1ccc(-c2cn3c(C(=O)Nc4ccccc4Cl)c(-c4ccccc4)c4c3n2CCCC4)cc1,86.4%
14,CC1(C)CC2(C)OC2C2(C1)N=NC(=Nc1ccccc1)O2 (stereo not given),-19.1% (active)
15,O=C1Nc2ccccc2/C1=C/c1ccc[nH]1,57.8%
16,COc1ccc2oc(=O)cc(Cn3cc(Cn4cnc5c4c(=O)n(C)c(=O)n5C)nn3)c2c1,105%
17,COc1cc(C2C(C#N)=C(N)OC3=C2C(=O)c2ccccc2C3=O)cc(OC)c1OC (stereo not given),41.4%
18,CNCCNc1nc2ccccc2c2c(=O)c3cc(F)ccc3sc12,82.4%
19,Nc1nc(-c2cnccn2)nn1-c1nc2ccccc2s1,104%
20,NC1C(N)C(N)C1N (stereo not given),107%

row,SMILES,growth
1,OCCNc1nc(Nc2ccc(C3=NN(c4cc(Cl)cc(Cl)c4)C(c4ccc(C(F)(F)F)cc4)C3)cc2)nc(N2CCOCC2)n1 (stereo not given),99.3%
2,O=C(Nc1ncc(Cc2cccc(C(F)(F)F)c2)s1)C1COc2ccccc2O1 (stereo not given),90.7%
3,COC(=O)/C(CCC=C(C)C)=C1\[C@@H](OC(C)=O)C[C@@]2(C)[C@H]1C[C@@H](O)[C@H]1[C@@]3(C)CC[C@H](NCCO)[C@@H](C)[C@@H]3CC[C@@]12C,114%
4,O=c1[nH]nnc2c1ncn2C1OC(CO)C(O)C1O (stereo not given),97.7%
5,COc1ccc(N2C(=O)CC(c3cc(OC)c(OC)c(OC)c3)C3C2=NC(=O)N3C)cc1 (stereo not given),109%
6,COc1cccc(C2=NN3C(C2)c2ccccc2OC3c2ccc(/C=C3\SC(=O)NC3=O)cc2)c1 (stereo not given),97.1%
7,CCCC(c1nnnn1C1CCCCC1)N1CCN(C(=O)c2ccco2)CC1 (stereo not given),58.9%
8,COC(=O)/C(CCC=C(C)C)=C1\[C@@H](OC(C)=O)C[C@@]2(C)[C@H]1CC(=O)[C@H]1[C@@]3(C)CC[C@H](NCc4ccccc4)[C@@H](C)[C@@H]3CC[C@@]12C,89.7%
9,CC(C)c1ccc(S(=O)(=O)NC(=O)NC2CCCC2)cc1,100%
10,CCOC(=O)c1cc2c(n1Cc1ccccc1)-c1oncc1CCC2,101%
11,COC(=O)C1=Nc2ccc(F)cc2/C1=C/c1sc(=S)[nH]c1O,-3.33% (active)
12,O=C1C(Cl)=C(NCc2ccco2)C(=O)c2ccccc21,103%
13,CCOc1cccc(/C=N/NC(=O)C(=O)Nc2cccc(C(F)(F)F)c2)c1O,45.4%
14,O=C1/C(=C\c2ccc[nH]2)c2ccccc2N1c1ccccc1,78.9%
15,COC(=O)/C(CCC=C(C)C)=C1\[C@@H](OC(C)=O)C[C@@]2(C)[C@H]1C[C@@H](O)[C@H]1[C@@]3(C)CC[C@H](NC(=O)c4cnccn4)[C@@H](C)[C@@H]3CC[C@@]12C,100%
16,COc1ccc(CN2CCCC(C(=O)c3ccc(C(F)(F)F)cc3)C2)c(O)c1 (stereo not given),25.7%
17,COc1ccc(C2Nc3nc(OC)n(C)c(=O)c3N=C3c4ccccc4C(=O)C32)cc1 (stereo not given),86.3%
18,COc1ccc(OC)c(NC(=O)/C(C#N)=C/c2ccco2)c1,84.5%
19,CCCc1c(C)c2sc(=O)[nH]c2[nH]c1=O,110%
20,Cc1ccc2sc3c(NCCCNCCO)nc4ccccc4c3c(=O)c2c1,90.2%
